In PubChem BioAssay (NCATS):
Inconclusive results are not listed. Where a call stands in place of a potency, no number is given. Activity calls are given as the source filed them. Unless noted, calls follow the shape of the dose curve; as a rule, active = well fitted curve in the direction sought with a large enough effect in the repeat runs; inconclusive = weak or mixed curves; inactive = no such curve, though single readings can be large; an effect the other way counts as inactive or inconclusive.

molecular target: Calcium and integrin-binding protein 1 (Homo sapiens) (UniProt Q99828); assay: Primary qHTS for Identification of Calcium Integrin Binding Protein 1 (CIB1) Competitor (AID 1508620; active = well fitted curve in the direction sought with a large enough effect; an effect the other way counts as inactive or inconclusive;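 also: GST tagged CIB1 binding a fluorescein labelled alphaIIb integrin peptide tracer; top concentration of the series differs between compounds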); conditions: CIB1-GST / FITC-alphaIIb peptide fluorescence polarization; series mostly up to 57.7 µM
Sequence (Q99828 whole entry, looked up): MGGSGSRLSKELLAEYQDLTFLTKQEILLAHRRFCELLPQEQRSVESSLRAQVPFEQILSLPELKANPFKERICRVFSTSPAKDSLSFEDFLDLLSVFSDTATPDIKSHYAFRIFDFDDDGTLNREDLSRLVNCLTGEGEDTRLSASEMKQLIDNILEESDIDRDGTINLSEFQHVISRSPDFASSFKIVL
Method in brief: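 CIB1-GST (1 uM final) and compound incubated 15 min at room temperature before adding FITC-alphaIIb peptide tracer (100 nM final). Competition for binding read by fluorescence polarization (ex 480, em 540) after another 15 min at room temperature.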

SMILES | Potency
CC1CCC23COC(=O)C2=CC(O)CC3C1(C)CCC1=CC(=O)OC1O (centres undefined) | inactive
C=C1CCC(OC(C)=O)C2(C)CC3(O)OC(=O)C(C)=C3CC12 (centres undefined) | inactive
CC1(C)CC[C@]2(C(=O)O)CC[C@]3(C)C(=CCC4[C@@]5(C)C[C@@H](O)[C@H](O)C(C)(C)C5CC[C@]43C)[C@@H]2[C@@H]1O (some centres undefined) | inactive

system: not listed separately; assay: Primary qHTS for small molecule stabilizers of the endoplasmic reticulum resident proteome: Secreted ER Calcium Modulated Protein (SERCaMP) assay (AID 1508630; active = well fitted curve in the direction sought with a large enough effect; an effect the other way counts as inactive or inconclusive); conditions: SH-SY5Y GLuc-SERCaMP (Gaussia luciferase released on ER calcium loss) secretion, thapsigargin, luminescence; series mostly up to 38.4 µM
Method in brief: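 GLuc-SERCaMP-expressing SH-SY5Y cells, pretreated 16 h with compound, are challenged with thapsigargin to empty ER calcium stores; after 4 h, coelenterazine is added directly to the medium and luminescence is imaged.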

SMILES | outcome
COC(=O)C1=CO[C@@H](O[C@@H]2O[C@H](CO)[C@@H](O)[C@H](O)[C@H]2O)[C@@H]2[C@@H](C)[C@@H](O)C[C@H]12 | inactive
Cc1ccc(Sc2cncc3sc(C(N)=O)cc23)cc1 | inactive
CN1Cc2c(N)cccc2C(c2ccccc2)C1 (centres undefined) | inactive

molecular target: Cytochrome P450 2D6 (Homo sapiens) (UniProt P10635); assay: Cytochrome P450 family 2 subfamily D member 6 (CYP2D6) small molecule antagonists: luciferase biochemical (cell-free) qHTS assay (AID 1645840); conditions: P450-Glo CYP2D6 enzyme, luciferin luminescence, 1 h; series mostly up to 57.4 µM; also: nearly all actives have a fitted effect of over 55% in size; also: potency is read from the fitted curve at half-maximal effect
Sequence (P10635 whole entry, looked up): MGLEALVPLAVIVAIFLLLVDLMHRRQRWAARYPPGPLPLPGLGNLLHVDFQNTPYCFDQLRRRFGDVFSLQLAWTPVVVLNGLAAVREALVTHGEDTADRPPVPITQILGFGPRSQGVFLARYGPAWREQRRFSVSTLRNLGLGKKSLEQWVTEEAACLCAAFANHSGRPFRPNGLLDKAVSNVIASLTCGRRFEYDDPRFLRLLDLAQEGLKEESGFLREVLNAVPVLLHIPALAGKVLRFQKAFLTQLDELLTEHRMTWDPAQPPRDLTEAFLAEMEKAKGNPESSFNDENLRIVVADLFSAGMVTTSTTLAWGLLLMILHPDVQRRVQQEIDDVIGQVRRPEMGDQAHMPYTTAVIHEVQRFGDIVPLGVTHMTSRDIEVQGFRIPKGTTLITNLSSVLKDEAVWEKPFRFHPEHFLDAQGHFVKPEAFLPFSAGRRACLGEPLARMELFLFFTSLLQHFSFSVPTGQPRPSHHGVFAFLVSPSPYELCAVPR
Method in brief: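 P450-Glo luminescent screen: recombinant CYP2D6 enzyme–proluciferin substrate mix preincubated with compound 10 min at room temperature, then NADPH regeneration added for 1 h at room temperature. Detection reagent added for 20 min; luciferin light read as relative luminescence units.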

SMILES | Potency
CC(=O)NCCCCn1c2c(c3ccccc31)C(=O)NCC2 | inactive
CN1Cc2c(N)cccc2C(c2ccccc2)C1 (centres undefined) | 7.76 µM (active)
CC(=O)c1cnc2ccc(-c3cc(Cl)c(O)c(Cl)c3)nc2c1NC1CCC(CN(C)C)CC1 (centres undefined) | inactive
COc1ccc2cc(OCC3(C(=O)O)CN(C(=O)c4ccc(F)cc4)C3)ccc2c1 | inactive
CN(C)c1cccc(-c2c3c(=O)n(-c4ccccc4Cl)[nH]c3cc(=O)n2C)c1 | inactive
O=C(c1ccccn1)c1cnn2c(-c3ccncc3)ccnc12 | 13.5 µM (active)
N[C@@H](CC(=O)N1CCn2c(nnc2C(F)(F)F)C1)Cc1[nH]nc2c(F)c(F)ccc12 | inactive
CCNC(=O)[C@H]1O[C@H](n2cnc3c(NCC(c4ccccc4)c4ccccc4)nc(C(=O)NCCNC(=O)NC4CCN(c5ccccn5)CC4)nc32)[C@H](O)[C@@H]1O | 23.9 µM (active)
